Most compounds without a hit are left out; they make up all but 1.6% or so of the library.
PERK inh: block of dimerizer-induced PERK translation repression, primary screen, PERK inhibitor project, CHO PERK-DD cells, SEAP luminescence, HTS | Eukaryotic translation initiation factor 2-alpha kinase 3 (Homo sapiens), Q9NZJ5 | inhibition, % at 5.6 µM | 0.17% of 220,000 active | CHO PERK-DD fusion, SEAP luminescence translation reporter;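 active = inhibition above the mean inhibition of all tested compounds plus 3 SD, set separately per screening campaign, cut at about 2.9% in these data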;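 also: PERK kinase domain activated by AP20187 dimerizer at 100 nM; 0% = DMSO with dimerizer and 100% = rapamycin at 8.4 µM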
eIF4H inh: human eIF4H binding inhibitors, primary screen, translation initiation inhibitor project, biochemical, uHTS, fluorescence polarization. Eukaryotic translation initiation factor 4H (Homo sapiens), Q15056. eIF4H fluorescence polarization binding assay. inhibition, % at 35 µM. 0.94% of 290,000 active;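 also: calls also rest on retests at 20 µM and on dose response follow-up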
PABP1 MLLE inh: inhibitors of PABP1 MLLE–PAM2 peptide binding, primary screen, biochemical, fluorescence polarization, FITC-PAM2, GST-MLLE | inhibition, % at 20 µM | 0.36% of 360,000 active | AID 588489, 2011; in the data active = inhibition above about 35%, passing the limit was not always enough;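 also: plate controls were DMSO wells with GST-MLLE for no effect and wells lacking GST-MLLE protein for full effect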
Target sequence (P11940 whole entry, looked up): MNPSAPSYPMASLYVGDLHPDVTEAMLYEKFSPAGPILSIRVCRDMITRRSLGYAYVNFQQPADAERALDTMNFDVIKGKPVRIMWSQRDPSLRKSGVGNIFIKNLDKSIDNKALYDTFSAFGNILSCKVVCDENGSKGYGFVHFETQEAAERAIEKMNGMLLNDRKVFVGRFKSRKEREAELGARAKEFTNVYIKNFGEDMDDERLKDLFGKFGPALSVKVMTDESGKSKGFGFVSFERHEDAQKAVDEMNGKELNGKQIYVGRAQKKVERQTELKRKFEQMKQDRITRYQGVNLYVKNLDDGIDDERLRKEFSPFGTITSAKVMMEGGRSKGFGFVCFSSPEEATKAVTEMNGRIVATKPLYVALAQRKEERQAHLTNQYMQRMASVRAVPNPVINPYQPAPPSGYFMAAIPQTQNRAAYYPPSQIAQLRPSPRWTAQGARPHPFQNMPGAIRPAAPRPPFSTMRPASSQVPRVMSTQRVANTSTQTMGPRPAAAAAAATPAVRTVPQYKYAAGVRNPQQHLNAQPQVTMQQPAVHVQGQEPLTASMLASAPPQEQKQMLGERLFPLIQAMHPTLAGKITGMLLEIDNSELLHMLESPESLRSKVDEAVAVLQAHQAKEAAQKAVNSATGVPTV
PABP polyA inh: PABP poly(A) RNA binding inhibitors, primary screen, biochemical, fluorescence polarization, uHTS | Polyadenylate-binding protein 1 (Homo sapiens), P11940 | inhibition, % at 35 µM | 1% of 290,000 active | AID 2014, 2009;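 also: calls also rest on retests at 20 µM and on dose response follow-up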
eIF4E-4G inh: eIF4E–eIF4G protein interaction inhibitors, primary screen, biochemical, uHTS, TR-FRET, eIF4GI fragment; Eukaryotic translation initiation factor 4E (Mus musculus) + Eukaryotic translation …; TR-FRET eIF4E-eIF4GI(517-606) binding, 2 h; 0.37% of 220,000 active; inhibition, % at 21.7 µM;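 active = inhibition above about 30%, limit read from the data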;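 also: 0% = full FRET control wells and 100% = background wells lacking eIF4GI fragment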
Active calls of the source: *; u = inconclusive; x = not tested or not shown. Unless noted, no rule for the calls is given here.

SMILES	PERK inh	eIF4H inh	PABP1 MLLE inh	PABP polyA inh	eIF4E-4G inh
COc1ccc(CCNC(=O)c2ccc3nc(-c4ccco4)c(-c4ccco4)nc3c2)cc1OC	-1	106*	38*	67*	14
CCC1=NN(C(=O)Cc2ccc([N+](=O)[O-])cc2)C(O)(C(F)(F)F)C1 (stereo not drawn)	0	1	-11	-13	-1
O=C(/C=C/c1ccco1)Nc1ccccc1C(=O)O	1	95	16	67*	8
COc1ccc(-c2csc(NC(=O)CSc3n[nH]c(C)n3)n2)cc1	x	-1	-5	10	x
Fc1ccc(-c2nc3c(Cl)cc(C(F)(F)F)cn3c2Cl)cc1	0	u	43*	2	-7
CCCCNCc1ccc(OCc2ccc(Cl)nc2)c(OC)c1	-1	8	-5	0	0
CCOC(=O)Cc1csc(NC(=S)NC(=O)c2ccccc2)n1	0	7	28	-6	1
O=C(NNC(=O)c1cc2cc(Br)ccc2oc1=O)c1ccc(O)cc1O	1	85*	0	4.2*	-6
CCOc1ccc(CNc2ccc(S(N)(=O)=O)cc2)cc1	3.3*	1	10	-4	5
Nc1nc(Cl)nc2c1ncn2C1OCC(O)C(O)C1O (stereo not drawn)	x	x	-11	x	x
Cc1nc(NS(=O)(=O)c2ccccc2)sc1NC(=O)OC(C)C	1	-3	39*	-3	x
Nc1nc(SCc2ccc(Cl)cc2Cl)n[nH]1	0	-10	10	-9	1
C/C(=N\NC(=O)Cc1c(C)[nH][nH]c1=O)c1ccc(Cl)c(Cl)c1	1	-15	-13	-11	-3
Cc1ccc(NC(=S)C2=C(O)c3sccc3N(C)S2(=O)=O)cc1	0	-4	41*	7	3
COc1cccc(-c2c(C(=O)N/N=C(\C)c3ccncc3)nnn2-c2nonc2N)c1	x	-6	1	1	x
CCNS(=O)(=O)c1ccc(C(=O)Nc2ccccc2)cc1	0	3	2	5	4
CCOc1ccccc1CNC(=O)CCc1cn(C)c2ccccc12	x	6	-26	7	x
C=C(C)C(=O)Nc1cccc(C2=NOC3(C2)C[C@@H](C(N)=O)N(C(=O)/C=C/C=C/C)C3)c1 (stereo partly drawn)	x	93*	-2	56*	7
C[C@@H](C(=O)N[C@@H](Cc1c[nH]c2ccccc12)C(=O)O)n1nnc2ccccc2c1=O	0	4	6	19	0
CC1(C)CC(=O)C=C(NCCO)C1	3.1*	-6	12	3	4
COc1ccccc1CC(=O)NCC1CCCO1 (stereo not drawn)	x	-5	9	8	4
CC1C/C(=C/c2cccs2)C(=O)/C(=C/c2cccs2)C1 (stereo not drawn)	0	74	-19	-1	-2
COc1cccc(-c2nc(SC)nc3sc(C(=O)NC(C)(C)C)c(N)c23)c1	x	x	-5	x	x
CC(C)(C)OC(=O)C[C@@H]1C/C=C\C[C@@H](CC(=O)N(CCO)Cc2ccccc2)C(=O)N2CCC[C@H]2COC1=O	x	x	-1	x	x
Cc1cnc(CNC(=O)CC2C(=O)NCCN2Cc2cccc(F)c2F)cn1 (stereo not drawn)	x	81*	21	53*	x
SMILES	PERK inh	eIF4H inh	PABP1 MLLE inh	PABP polyA inh	eIF4E-4G inh
COc1ccc(NC2=NCC(=O)N2Cc2cccs2)cc1	0	-6	2	15	43*
C[C@@H]1CN([C@@H](C)CO)C(=O)CCCn2cc(nn2)CO[C@H]1CN(C)S(=O)(=O)c1ccc(-c2ccccc2)cc1	x	x	2	x	x
O=C(NCc1cccc(Cl)c1)c1cnccn1	2	34*	3	54	-3
O=c1c2c3c(sc2[nH]c(=S)n1Cc1ccco1)CCC3	1	81*	5	58*	30
COc1ccc(/C=C/C(=O)c2ccc3c(c2)OCCO3)cc1[N+](=O)[O-]	0	-13	6	-7	-7
CC1CC(C)CN(S(=O)(=O)c2ccc(C(C)(C)C)cc2)C1 (stereo not drawn)	2	5	1	80*	-5

Assay outcomes (PubChem)
